# Yp Topo-I inh: Y. pestis Topo-I inhibition via cleavage products. hit rate 0.064% among 360,000. AID 504884. Y. pestis Topo-I cleavage product accumulation, plate reader. activity, % at 10 µM; in the data active = activity above about 50%, passing the limit was not always enough
# PrPC TRFRET: inhibitors of human cell surface prion protein PrPC; inhibition, % at 13.8 µM; TR-FRET read-out; hit rate 0.43% among 370,000; P04156; AID 720596; in the data active = inhibition above about 24%
# PrP UTR inh: suppresses PrP 5' UTR mRNA reporter expression; cell-based PrP 5' UTR mRNA reporter, plate reader; inhibition, % (concentration not given with the values); hit rate 0.35% among 340,000; AID 488862; in the data active = inhibition above about 52%
# Mtb hypoxia inh: reduces hypoxia-regulated biosensor signal in M. tuberculosis | AID 1159583 | M. tuberculosis hypoxia-regulated fluorescent reporter, fluorescence | fluorescence inhibition, % (test concentration not listed) | hit rate 0.1% among 300,000; in the data active = fluorescence inhibition mostly above about 23%, no sharp cut-off; inactive = mostly below about 17%
# GDH-TPI counter: inhibits GDH-TPI coupling enzymes, artifact for Mtb FBA screen | GDH-TPI coupled enzyme counterscreen, NADH absorbance | inhibition, % at 4.8 µM | hit rate 1.2% among 360,000; in the data active = inhibition above about 30%
# FBA Mtb inh: inhibits M. tuberculosis FBA enzyme; P9WQA3; purified M. tuberculosis FBA, fluorescence read-out; inhibition, % at 1 µM; hit rate 2.3% among 360,000; AID 588726; in the data active = inhibition above about 27%
# Target sequence (P9WQA3 whole entry, looked up): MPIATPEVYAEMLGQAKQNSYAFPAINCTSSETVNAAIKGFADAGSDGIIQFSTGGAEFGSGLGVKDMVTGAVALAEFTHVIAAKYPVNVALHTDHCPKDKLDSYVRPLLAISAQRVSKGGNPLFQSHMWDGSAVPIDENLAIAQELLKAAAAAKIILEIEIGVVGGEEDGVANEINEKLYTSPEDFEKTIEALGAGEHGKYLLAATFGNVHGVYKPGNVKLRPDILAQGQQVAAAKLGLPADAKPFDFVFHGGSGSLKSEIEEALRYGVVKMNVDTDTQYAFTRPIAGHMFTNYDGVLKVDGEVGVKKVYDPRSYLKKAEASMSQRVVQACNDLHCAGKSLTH
# Numbers stand for hits; i = inactive; nt = no result given; + = active, no number. Hits are enriched below; roughly 3.8% of the tested compounds scored in any of these assays.
SMILES,Yp Topo-I inh,PrPC TRFRET,PrP UTR inh,Mtb hypoxia inh,GDH-TPI counter,FBA Mtb inh
COc1ccccc1-c1cc(C(=O)NN=Cc2cnn(C)c2C)c2ccccc2n1,nt,nt,nt,i,nt,nt
O=C1CC2c3c(cccc3CN1Cc1ccccc1)CC(O)C2O (stereo not drawn),nt,nt,nt,i,nt,nt
CCOC(=O)c1oc2c(CN3CCN(C)CC3)c(O)ccc2c(=O)c1-c1ccccc1OC,i,i,i,i,i,i
CCC(=O)/C=C1\Sc2ccc(OC)cc2N1CC,i,i,i,i,31,i
CCCN(CCC)CCNC(=O)CCC(=O)Nc1ccc2nc(N3CCOCC3)cc(C)c2c1,i,i,i,i,i,127
COc1ccc2cc3cc(C(=O)NCc4cccnc4)oc3nc2c1,i,i,i,i,i,+
CCOC(=O)C1=C(COC(=O)c2ccc(OC)c(S(=O)(=O)N3CCOCC3)c2)NC(=O)NC1C (stereo not drawn),i,i,i,18,i,i
O=C(NN=Cc1c[nH]c2ccc(Br)cc12)c1ccccn1,nt,nt,nt,i,nt,nt
CCOC(=O)C1=c2sc(=Cc3ccncc3)c(=O)n2C(N)=C(C(=O)OC)C1c1ccncc1 (stereo not drawn),nt,nt,nt,i,nt,nt
CC(=O)C(CN1CCCCC1)=NO,nt,nt,nt,i,nt,nt
CCOC(=O)C1C(=O)C=C(c2ccc(NS(C)(=O)=O)cc2)CC1c1ccco1 (stereo not drawn),i,i,i,i,32.7,i
CCc1cc(=O)oc2c(CNCc3ccccc3F)c(O)c(Cl)cc12,i,i,i,i,i,+
COc1ccc(-n2nnc3c(SC(C(C)=O)C(=O)N(C)C)ncnc32)cc1 (stereo not drawn),i,i,i,i,32.2,i
CCOC(=O)c1c(NC(=S)NCCc2ccccc2)sc2c1CC(C(C)C)OC2 (stereo not drawn),i,i,i,i,i,i
c1ccc(-n2nc3c(ccc4cnnc43)[nH]2)cc1,i,i,i,nt,i,144
CC(C(=O)Nc1ccc2ccccc2c1)C1C[C@@]1(C)C(NC(=O)OCc1ccccc1)c1ccccc1 (stereo partly drawn),nt,nt,nt,i,nt,nt
COc1cccc(NC(=O)CC(C)=NNC(=O)c2ccccc2Cl)c1,nt,nt,nt,i,nt,nt
COc1ccc(-c2cc3ccc(OCC(N)=O)cc3oc2=O)cc1OC,i,i,i,i,32,i
O=C(COc1ccc2c3c(c(=O)oc2c1)CCC3)N1CCCC1,i,i,i,i,i,i
Cc1cc(=O)oc2cc(O)cc(OCc3ccccc3)c12,i,i,i,nt,31.0,+
CC(c1nccs1)N(C)c1nc2nonc2nc1N(C)C (stereo not drawn),i,i,i,i,i,i
C=C(C)COc1ccc2c(CC)cc(=O)oc2c1C,i,i,i,i,i,i
COc1cccc(C=NNc2ccc([N+](=O)[O-])cc2)c1O,nt,nt,nt,i,nt,nt
Brc1ccc(-c2cn3cccnc3n2)cc1,i,i,i,i,i,139
CC1CN(C(C)CO)C(=O)c2cccc(NC(=O)c3ccncc3)c2OC1CN(C)S(C)(=O)=O (stereo not drawn),nt,nt,nt,i,nt,nt
SMILES,Yp Topo-I inh,PrPC TRFRET,PrP UTR inh,Mtb hypoxia inh,GDH-TPI counter,FBA Mtb inh
Cc1ccc(S(=O)(=O)Nc2ccc3c(c2)CC(=O)N(C(C)CO)CC(C)C(CN(C)S(=O)(=O)c2ccccc2)O3)cc1 (stereo not drawn),nt,nt,nt,i,nt,nt
COC(CN(C(=O)CCl)C(C(=O)NC1CCCC(C)C1C)c1ccc(C)cc1)OC (stereo not drawn),i,nt,i,nt,+,i
O=C(Nc1nc2c(F)cccc2s1)c1ccco1,i,i,i,i,35.6,i
Cc1c(OC(C)C(=O)NCCCN2CCCC2=O)ccc2c3c(c(=O)oc12)CCCC3 (stereo not drawn),i,i,i,i,i,43
CCCCNc1c(-c2ccc(SC(C)CC)cc2)nc2ccc(Cl)cn12 (stereo not drawn),nt,i,nt,nt,nt,nt
OC1c2cc(Br)ccc2N=C2CCCCCN21 (stereo not drawn),i,i,nt,nt,i,i
c1ccc(-c2ccc(CN3CC4C(c5ccccc5)C5(c6cccnc6)CC4(C5)C3c3ccccc3)cc2)cc1 (stereo not drawn),nt,nt,nt,i,nt,nt
Oc1[nH]c2ccccc2c1C=Nc1ccccc1,i,i,i,i,34.2,i
CCN(C(=O)COC(=O)c1nc(Cl)ccc1Cl)c1c(N)n(Cc2ccccc2)c(=O)[nH]c1=O,i,i,i,29.5,i,i
CC(/C=N\NC(=O)CN1CCN(Cc2ccccc2)CC1)=C\c1ccco1,i,i,i,nt,52.9,i
O=C(N/N=C/c1ccc2c(c1)OCO2)c1cccs1,i,i,i,nt,34.6,i
CCCOc1ccc(Br)cc1C=NNC(=O)c1cc(OC)c(OC)c(OC)c1,nt,nt,nt,i,nt,nt
Cc1ccc(S(=O)(=O)Nc2ccccc2-c2ccccc2NS(=O)(=O)c2ccc(C)cc2)cc1,i,i,i,nt,i,i
Cc1cc(/C=C(\C#N)C(=O)O)c(C)n1CC(C)C,i,i,i,i,35,i
CC=C(C)C(=O)Nc1cccc(C2=NOC3(C2)CC(C(N)=O)N(C(=O)CC)C3)c1 (stereo not drawn),nt,nt,nt,i,nt,nt
O=C(Cc1nnc(NC(=O)c2ccccc2)s1)NN=Cc1cccc(O)c1,nt,nt,nt,i,nt,nt
Cn1cc(C(=O)N/N=C/c2ccc3c(c2)OCO3)c2ccccc21,i,i,i,nt,33.7,i
CN(C)CCNC(=O)c1cccc2ccc(-c3ccc(-c4ccccc4)cc3)nc12,i,i,i,nt,i,58
CC(=NNC(=O)c1cc(C)[nH]n1)c1ccco1,nt,nt,nt,i,nt,nt
CCCCCOc1ccc(C2NC(=O)NC2=O)cc1 (stereo not drawn),i,i,i,i,i,i
C=C1C(=O)[C@@]23[C@H](O)C[C@@H]4C(C)(C)CC[C@H](O)[C@@]4(C)[C@@H]2CC[C@@H]1[C@H]3O,i,70.9,i,nt,i,i
Cn1c(=O)c2cc(NC(=O)CC(C)(C)C)ccc2n1-c1ccccc1F,i,i,nt,nt,i,173.7
CCCCCNc1nc2ccccc2nc1NS(=O)(=O)c1cccs1,i,i,i,i,31.0,i
CCOc1ccc(C=NNC(=O)c2csc(C)c2C)c(OCC)c1,nt,nt,nt,i,nt,nt
Cc1c(C(=O)Nc2nnc(C3CC3)s2)oc2c(Cl)cccc12,i,i,i,i,37,i
SMILES,Yp Topo-I inh,PrPC TRFRET,PrP UTR inh,Mtb hypoxia inh,GDH-TPI counter,FBA Mtb inh
CC(CC(=O)Nc1ccc2c(c1)c(=O)n(C)n2-c1ccccc1F)c1ccccc1 (stereo not drawn),i,i,nt,nt,i,139.3
CCCCCCCCCC[n+]1cccc2c3ccccc3ccc21,i,i,i,i,i,29.1
CCOC(=O)c1c(NC(=O)CSc2nc3ccccc3s2)sc(C(C)=O)c1C,i,i,i,i,33,i
COC(=O)c1c(C)nc(C)c2c(=O)oc3ccccc3c12,i,i,i,nt,i,i
COc1ccc(N=C2SC(=Cc3ccc(C)s3)C(=O)N2CC(C)C)cc1,nt,nt,nt,i,nt,nt
Cc1ccccc1NC(=O)C=C1SC(=O)NC1=O,nt,nt,nt,i,nt,nt
CCCCNC(=S)N1CCN(c2ccc(C(C)=O)cc2)CC1,i,i,i,i,35,i

# Screening results as filed in PubChem.
